39 molecules from PubChem BioAssay (NCATS) can be followed below.

Structures are written as SMILES. Records with an inconclusive call do not appear. A call without a number means that no potency is given here. Values without a mark were called inactive. Calls of active or inactive are those of the source. Calls come from the whole dose curve; as a rule, active = well fitted activation curve with a large enough effect; inconclusive = small, poorly fitted or top-dose-only effect; inactive = flat fitted curve, though single readings scatter. *1 amine or outer side, *2 acyl side, *3 side chain or, on linkers, in order; H or OH if unused. Where a SMILES comes first, the peptide text is derived from it. Bridges are numbered along the chain shown (N, C = ends). [ ]: non-standard residue; d: D form. The star is where a group is joined. pTerphenylCO(4''-OnC5H11) = CCCCCOc1ccc(-c2ccc(-c3ccc(C(=O)*)cc3)cc2)cc1; Orn(4R-OH,5R-OH) = O=C([C@H](C[C@@H](O)[C@@H](O)N[*:3])N[*:1])[*:2]; hTyr(3S-OH,4S-OH) = N[C@H](C(=O)O)[C@H](O)[C@@H](O)c1ccc(O)cc1; Pro(3S-OH,4S-Me) = C[C@H]1CN[C@H](C(=O)O)[C@H]1O; Hyp = O=C(O)[C@@H]1C[C@@H](O)CN1
Potency is the fitted concentration of half-maximal effect.

This experiment can be described thus: Primary redox qHTS assay for identification of artifact compounds. (AID 1845223). The settings on record: Amplex Red/HRP redox cycling with DTT, fluorescence; series mostly up to 53.8 µM. The essentials:
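Amplex Red (25 uM) and HRP (250 mU/mL) in HBSS, with compounds for 15 min, then 250 uM DTT for 30 min, room temperature, dark. Fluorescence 525/598 nm read; normalized to DMSO and 10 uM DA3003; Hill fit.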
For the molecule `O=c1[nH]c2ccc(C#CCN3CCC(Cc4ccccc4)CC3)cc2[nH]1`, the Potency entry is “inactive”.
Consider `C=C(C)[C@@H]1CC[C@]2(C(=O)O)CC[C@]3(C(=O)O)[C@H](CCC4[C@@]5(C)CCC(=O)C(C)(C)C5CC[C@]43C)C12` (some centres undefined), for which the Potency result was “inactive”.
Take `C=C(CCC1C(C)(O)CCC2C(C)(C)C(O)CCC12C)C(O)CO` (centres undefined): the Potency result is “inactive”.
Consider `C[C@@H]1O[C@@H](O[C@H]2[C@@H]3C=CO[C@@H](O[C@@H]4O[C@H](CO)[C@@H](O)[C@H](O)[C@H]4O)[C@@H]3[C@@]3(CO)O[C@@H]23)[C@H](O)[C@H](OC(=O)/C=C/c2ccccc2)[C@H]1O`, for which the Potency entry is “inactive”.
For `C#CCOc1ccc2c(c1)c(-c1ccc(C(C)C)cc1)nc(=O)n2C(C)C`, the Potency result was “inactive”.
Turning to `Cn1nc(-c2ccc(C(F)(F)F)cc2)nc2c(=O)n(C)c(=O)nc1-2`, the Potency was 0.15 µM (active).
For `Cc1csc2c(N[C@@H](C)CN3CCN(S(=O)(=O)c4ccc(Cl)c(Cl)c4)CC3)ncnc12`, the Potency result is “inactive”.
On the same count and under the same terms, for `CC/C=C\CC1C(=O)C=CC1(CCCCC1CCC(=O)O1)OC(C)=O` (centres undefined) the value was “inactive”.
`C=C(C)C1CCC2(C(=O)O)CCC3(C)C(CCC4C5(C)C(C=O)C(O)C(C)(C)C5CCC43C)C12` (centres undefined): the Potency result is “inactive”.
For the molecule `OC(CC1c2ccccc2-c2cncn21)C1CCCCC1` (centres undefined), the Potency result was “inactive”.
On to `CC1=CC2/C=C(\C)CCC(O)C(=O)C(O)CC(=O)C23C(=O)NC(CC(C)C)C3C1C` (centres undefined), for which the Potency entry was “inactive”.
`N#C/C(=C1\Nc2ccccc2S1)c1ccnc(NCCc2cccnc2)n1`: the Potency result is “inactive”.
`C=CC1(C)CC(O)C(C(=C)C(=O)OC)C(O)C1C(=C)CO` (centres undefined): the Potency result was “inactive”.
For the molecule `CC(=O)O[C@@H]1[C@H](O[C@@H]2O[C@@H](CO)[C@H](O)[C@H]2O)[C@@H](O[C@@H]2O[C@@H](C)[C@H](O[C@@H]3OC[C@@H](O)[C@H](O)[C@H]3O)[C@@H](O)[C@H]2O)[C@H](OC(=O)[C@]23CCC(C)(C)C[C@H]2C2=CCC4[C@@]5(C)CC[C@H](O[C@@H]6O[C@H](C(=O)O)[C@@H](O)[C@H](O)[C@H]6O[C@@H]6O[C@H](CO)[C@H](O)[C@H](O)[C@H]6O)[C@@](C)(C=O)C5CC[C@@]4(C)[C@]2(C)C[C@H]3O)O[C@@H]1C` (some centres undefined), the redox activity (% of DA3003) is 9.67% [at 11.5 µM].
For the molecule `C=C1C(=O)OC2/C=C(\CO)CC/C=C(\C=O)C(O)C(OC(=O)C(C)CC)C12` (centres undefined), the Potency result was “inactive”.
As to `COC1CC(O[C@H]2CC[C@]3(C)C4CC[C@]5(C)C(C6=CC(=O)OC6)=CCC56OC46CC[C@@H]3C2)OC(C)C1O[C@@H]1O[C@H](CO[C@@H]2O[C@H](CO)[C@@H](O)[C@H](O)[C@H]2O)[C@@H](O)[C@H](O)[C@H]1O` (some centres undefined), the redox activity (% of DA3003) was 3.85% [at 11.5 µM].
Turning to `Nc1nc2c(c(N3CC[C@@H](N)C3)n1)CCCc1ccccc1-2`, the Potency entry is “inactive”.
As to `COc1ccncc1C(=O)NC(=O)Nc1ccc(-c2ccccc2)c(C(F)(F)F)c1`, the Potency entry was “inactive”.
On the same count and under the same terms, then `O=[N+]([O-])c1cn2c(n1)OC[C@@H](OCc1ccc(-c3ccc(OC(F)(F)F)cc3)nc1)C2`, with “inactive”; and `C/C1=C/CCC2=CC(OC2=O)C(C)(C)/C=C/C1=O` (centres undefined), with “inactive”.
The same measure, in the same setting: then `NC(=O)N1CCC(CC(=O)N2CCC(C3c4ncc(Br)cc4CCc4cc(Cl)cc(Br)c43)CC2)CC1` (centres undefined), with “inactive”.
In the case of `C=C1CCN([C@H](C)[C@](O)(Cn2cncn2)c2ccc(F)cc2F)CC1`, the Potency result is “inactive”.
As for `CCN(Cc1cc(Nc2nc(C)cn3c(-c4cn[nH]c4)cnc23)sn1)C(C)(C)CO`, the Potency result was “inactive”.
For the molecule `O=c1cc(N2CCOCC2)nc2c3ccccc3ccn12`, the Potency entry was “inactive”.
Still for that read-out and setting: then `CC[C@H]1OC(=O)[C@H](C)[C@@H](O[C@H]2C[C@@](C)(OC)[C@@H](O)[C@H](C)O2)[C@H](C)[C@@H](O[C@H]2O[C@H](C)C[C@H](N(C)C)[C@H]2O)[C@](C)(O)C[C@@H](C)C(=O)[C@H](C)[C@@H](O)[C@]1(C)O`, with “inactive”.
As to `COc1cccc(-c2cn(-c3ccc(CCN4CCC(O)CC4)cc3)c3ncnc(N)c23)c1`, the Potency result was “inactive”.
In the case of `CN(C)CCCn1cc(C2=C(c3c[nH]c4ccccc34)C(=O)NC2=O)c2ccccc21`, the Potency result was “inactive”.
The same measure, in the same setting: then `O=C1Cc2c([nH]c3ccc(Br)cc23)-c2ncccc2N1`, with “inactive”; and `CCCCCOc1ccc(-c2ccc(-c3ccc(C(=O)N[C@H]4C[C@@H](O)[C@@H](O)NC(=O)[C@@H]5[C@@H](O)[C@@H](C)CN5C(=O)[C@H]([C@@H](C)O)NC(=O)[C@H]([C@H](O)[C@@H](O)c5ccc(O)cc5)NC(=O)[C@@H]5C[C@@H](O)CN5C(=O)[C@H]([C@@H](C)O)NC4=O)cc3)cc2)cc1` ({pTerphenylCO(4''-OnC5H11)}-[Orn(4R-OH,5R-OH)]T[Hyp][hTyr(3S-OH,4S-OH)]T[Pro(3S-OH,4S-Me)]; lactam 1-C), with “inactive”.
Turning to `CC1(C)CCC2(C(=O)OC3OC(COC4OC(CO)C(O)C(O)C4O)C(O)C(O)C3O)CCC3(C)C(=CCC4C5(C)CCC(OC6OCC(O)C(O)C6O)C(C)(C)C5CCC43C)C2C1O` (centres undefined), the redox activity (% of DA3003) is 18.7% [at 11.5 µM].
Take `C/C=C/C=C/c1cc2c(C=O)c(O)c(CC=C(C)C)cc2o1`: the Potency entry was “inactive”.
Regarding `CC(OC1OCCN(Cc2n[nH]c(=O)[nH]2)C1c1ccc(F)cc1)c1cc(C(F)(F)F)cc(C(F)(F)F)c1` (centres undefined), the Potency result was “inactive”.
On the same count and under the same terms, for `CN1CCN(C2=Nc3ccccc3Nc3ccc(Cl)cc32)CC1` the value was “inactive”.
As to `CC1CCCC[C@H]2C(=O)C=C[C@H](O)[C@@H]2CC(=O)O1` (some centres undefined), the Potency result was “inactive”.
With `Cc1cc(-c2cnc(N)c3c(-c4ccc5scnc5c4)csc23)n(C)n1`, the Potency entry was “inactive”.
For the molecule `O=C(NO)c1cnc(N2CCN(S(=O)(=O)c3ccc4ccccc4c3)CC2)nc1`, the Potency result is “inactive”.
As to `Nc1nc(NC2CC2)cc(-c2cccc(Cl)c2Cl)n1`, the Potency entry is “inactive”.
In the case of `C=C1CCC2C(C)(C(=O)O)CCCC2(C)C1CCC1=CCOC1=O` (centres undefined), the Potency entry was “inactive”.
As to `CC(O)C(C)n1ncn(-c2ccc(N3CCN(c4ccc(OCC5COC(Cn6cncn6)(c6ccc(Cl)cc6Cl)O5)cc4)CC3)cc2)c1=O` (centres undefined), the Potency entry was “inactive”.
